Among all 310,000 compounds or so, about 14,000 (4.5%) showed an effect of 50% or more. Effects have a minus sign here. This excerpt belongs to a sample that is enriched for strong results.
Target: human ether-à-go-go-related gene (hERG) potassium channel (human, UniProt Q12809)
Assay: primary screen, population patch clamp on CHO cells stably expressing hERG; higher = less effect of the substance
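Further: peak tail current of the secondary pulse compared with the same well before compound.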

Sequence of human ether-à-go-go-related gene (hERG) potassium channel (Q12809 whole entry, looked up): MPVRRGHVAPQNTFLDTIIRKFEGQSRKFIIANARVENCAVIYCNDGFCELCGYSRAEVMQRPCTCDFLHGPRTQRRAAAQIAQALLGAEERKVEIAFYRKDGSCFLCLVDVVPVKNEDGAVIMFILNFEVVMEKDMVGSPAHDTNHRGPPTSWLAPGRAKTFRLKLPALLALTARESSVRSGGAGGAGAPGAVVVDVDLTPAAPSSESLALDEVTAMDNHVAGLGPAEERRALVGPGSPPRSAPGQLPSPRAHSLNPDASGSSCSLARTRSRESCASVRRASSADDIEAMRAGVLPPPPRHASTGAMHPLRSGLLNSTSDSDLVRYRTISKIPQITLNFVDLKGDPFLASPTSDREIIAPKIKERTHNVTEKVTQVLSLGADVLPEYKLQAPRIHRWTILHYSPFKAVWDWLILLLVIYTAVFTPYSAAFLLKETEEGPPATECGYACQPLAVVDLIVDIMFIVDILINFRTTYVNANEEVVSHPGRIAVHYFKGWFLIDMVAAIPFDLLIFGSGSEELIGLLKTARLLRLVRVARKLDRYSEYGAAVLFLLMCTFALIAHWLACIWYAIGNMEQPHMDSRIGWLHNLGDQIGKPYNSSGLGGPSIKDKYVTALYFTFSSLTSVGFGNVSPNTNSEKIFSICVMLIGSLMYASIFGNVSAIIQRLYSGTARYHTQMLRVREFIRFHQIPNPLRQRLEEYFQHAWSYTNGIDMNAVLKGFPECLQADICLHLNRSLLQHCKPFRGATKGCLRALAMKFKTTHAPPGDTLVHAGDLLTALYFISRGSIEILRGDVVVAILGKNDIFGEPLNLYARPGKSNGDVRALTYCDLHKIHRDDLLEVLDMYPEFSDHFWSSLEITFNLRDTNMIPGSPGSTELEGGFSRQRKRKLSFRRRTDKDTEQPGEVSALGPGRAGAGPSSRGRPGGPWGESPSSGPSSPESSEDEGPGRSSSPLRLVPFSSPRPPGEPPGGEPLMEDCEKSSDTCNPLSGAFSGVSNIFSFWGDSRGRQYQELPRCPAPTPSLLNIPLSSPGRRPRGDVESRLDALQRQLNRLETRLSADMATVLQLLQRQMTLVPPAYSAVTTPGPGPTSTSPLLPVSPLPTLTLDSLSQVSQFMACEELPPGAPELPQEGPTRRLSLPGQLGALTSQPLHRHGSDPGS

Row | SMILES | hERG current change (%, negative = inhibition) at 10uM
1 | COc1cc(CN2CCN(CC3CC3)CC2CCO)cc(OC)c1 (stereo not shown) | 2.79%
2 | O=C(N/C(=C/c1ccc(F)cc1)C(=O)N1CCCCC1)c1ccco1 | -18.7%
3 | O=C(Nc1nnc(-c2ccccc2F)s1)Nc1ccccc1F | 23.3%
4 | CNC(=S)N(Cc1cccs1)Cc1cc2ccc(OC)cc2[nH]c1=O | 6.44%
5 | O=C(Nc1cccc(Cl)c1)OCc1cn(-c2ccccc2)nn1 | -52.6%
6 | Cc1ccc(C(=O)N/N=C\c2ccc(OC(=O)c3cccc(F)c3)cc2)cn1 | 11%
7 | OCC1(Cc2cccc(Cl)c2)CCCN(Cc2ccc(F)c(F)c2)C1 (stereo not shown) | -51.2%
8 | Br.C=CCN1C2=NCCCN2c2ccccc21 | -13.9%
9 | O=C(c1cc2ccccc2[nH]1)N(Cc1cccnc1)CC1CCCN(C2CCCCC2)C1 (stereo not shown) | -73.7%
10 | CCOc1ccccc1CN1CCN(Cc2ccc3cccc(OC)c3n2)CC1CCO (stereo not shown) | -55.5%
11 | Cc1nc2cc(NCc3nc4ccccc4n3Cc3ccccc3)ccc2n1C | -82%
12 | Cc1ccc2[nH]c(=O)c(CN(CCCN(C)C)C(=O)Nc3ccc(Cl)cc3)cc2c1 | -66.1%
13 | Cc1cccn2c(=O)c3cc(C#N)c(=NC(=O)c4cccs4)n(CC(C)C)c3nc12 | -11.5%
14 | COc1ccc(-c2nnc(SCC(=O)c3cc(C)n(Cc4cccs4)c3C)o2)cc1 | 5.36%
15 | CN1CCN(Cc2nnc3n2-c2ccc(Cl)cc2C(c2ccccc2)=NC3)CC1.O=CO | -64.7%
16 | N#Cc1nc(COc2cccc(Cl)c2)oc1NCc1ccco1 | -16.8%
17 | CCOc1cccc2cc(C(=O)N3CCOCC3)c(=O)oc12 | 14.6%
18 | COc1ccc2c(c1)C(=O)[C@H](O)[C@@H](c1ccc(OC)c(Br)c1)O2 | 12.9%
19 | CC(=O)Nc1ccc(S(=O)(=O)Nc2cc3c(cc2C(C)=O)OCO3)cc1 | 20.7%
20 | O=C(Cn1cnc2c(cnn2-c2ccccc2Cl)c1=O)N1CCc2ccccc21 | -0.441%
21 | CCCCCC(=O)NC(=S)Nc1ccc(NC(=O)c2ccco2)cc1 | 2.58%

Row | SMILES | hERG current change (%, negative = inhibition) at 10uM
22 | O=C(NCCCc1ccccc1)C1CCC(=O)N(CCc2ccc(Cl)cc2)C1 (stereo not shown) | -79.8%
23 | COc1ccc(N2CCN(CCNC(=O)Nc3cc(Cl)ccc3OC)CC2)cc1 | 3.23%
24 | O=C(NCCO)/C(=C\c1cccs1)NC(=O)c1cccs1 | 18.7%
25 | Cc1ccc2[nH]c3c(c2c1)CN(C(=O)CN1CCN(Cc2ccc4c(c2)OCO4)CC1)CC3 | -54.8%
26 | CCN(Cc1ccccc1)S(=O)(=O)c1ccc(C(=O)N(CCCN(C)C)c2nc3cc(OC)ccc3s2)cc1.Cl | -58.3%
27 | COc1ccc(S(=O)(=O)Cc2ccc(C(=O)NCCc3ccc(S(N)(=O)=O)cc3)o2)cc1 | 10.1%
28 | Cc1ccc(CN2CCN(CC(=O)N3CCC(C(N)=O)CC3)C2=O)cc1 | 5.43%
29 | O=C(NCCCn1ccnc1)c1noc2c1CCc1ccccc1-2 | -45.9%
30 | COc1ccc(CC2(CCc3ccncc3)C(=O)NC(=O)NC2=O)cc1 | 22.5%
31 | O=C(Nc1ccnn1C1CCN(Cc2ccccc2OC(F)F)CC1)c1cccnc1 | -12.3%
32 | Cc1ccc(SCC(=O)OCC(=O)N2CCN(C(=O)c3ccco3)CC2)c(C)c1 | -41.6%
33 | CN1C(=O)/C(=C/c2ccc(C(F)(F)F)cc2)Sc2ccc(C(=O)N3CCN(c4ccccn4)CC3)cc21 | 5.11%
34 | COC(=O)c1cc2c(ccn2-c2ccc(F)cc2)n1Cc1cccc(OC)c1 | 0.0373%
35 | CCOc1ccccc1-n1nnnc1SCC(=O)NCC1(N2CCOCC2)CCCCC1 | -67.7%
36 | CNC(=O)NC(=O)COC(=O)CCc1nc(=O)c2ccccc2n1C | -19.2%
37 | Cc1cc(C)cc(NC(=O)N2CCN(Cc3ccc4c(c3)OCO4)CC2)c1 | -59%
38 | CN(C(=O)CCS(=O)(=O)c1ccc2c(c1)oc(=O)n2C)C1CCCCC1 | 3.68%
39 | O=C(CCc1ccccc1)NCCCNC(=O)CCc1ccccc1 | 7.49%
40 | CCC1(c2ccccc2)NC(=O)N(CC(=O)Nc2ccccc2N2CCCCC2)C1=O (stereo not shown) | -15.8%
41 | COc1ccc(N2CCN(CC(=O)c3c[nH]c4ccccc34)CC2)cc1 | 8.09%
42 | c1ccc(CCCN2CCOCC2)cc1 | 22.1%

Row | SMILES | hERG current change (%, negative = inhibition) at 10uM
43 | Cc1cc2c(cc1C)C(=O)NC(C)(C)C2 | 8.73%
44 | COc1ccc(CCNC(=O)C2CCN(C(=O)c3cccs3)CC2)cc1 | -0.649%
45 | CCc1cc(C(=O)OC)c(NC(=O)C2CC(=O)NN2Cc2ccccc2)s1 (stereo not shown) | -29.7%
46 | CCn1nc(C(=O)NNC(=O)COc2ccccc2C)c2ccccc2c1=O | -16%
47 | Cc1nn2c(N3CCCC3)cc(C(C)C)nc2c1-c1ccccc1 | 3.92%
48 | COc1ccc(CNC(=O)c2ccc(CS(=O)Cc3ccc(Cl)cc3)o2)cc1 (stereo not shown) | -84.6%
49 | N#CC1(NC(=O)CN2c3cccc4cccc(c34)S2(=O)=O)CCCCC1 | 14.9%
50 | CCOC(=O)CNC(=O)c1cnn2cccnc12 | 2.78%
51 | CCCC1(c2ccccc2)NC(=O)N(CC(=O)Nc2cc(S(=O)(=O)N3CCOCC3)ccc2Cl)C1=O (stereo not shown) | -22.6%
52 | CCCCN(CCCC)CCNC(=O)CN1C(=O)COc2ccc(S(=O)(=O)N3CCOCC3)cc21 | -42.3%
53 | O=C1c2ccccc2C(=O)N1CNc1ccccc1 | 18.7%
54 | CSCC[C@H](NC(=O)c1nn(C)c(=O)c2ccccc12)c1nc2ccccc2[nH]1 | -3.07%
55 | Cc1ccc(-c2ccc(=O)n(CC(=O)NCCN3C(C)CCCC3C)n2)cc1 (stereo not shown) | 0.00388%
56 | CCN(CC)CCOCCOc1ccc(Cl)c2ccccc12 | -68%
57 | CN(Cc1nccs1)C(=O)C1CCC(=O)N(CCc2ccc(Cl)cc2)C1 (stereo not shown) | -81.5%
58 | Cc1ccc(OCC(=O)NCCNC(=O)c2ccncc2)cc1C | 15.9%
59 | NC(=O)c1c(NC(=O)c2cccnc2)sc2c1CCCC2 | 17.5%
60 | Cc1ccc2ncnc(NCCCN3CCOCC3)c2c1 | -13.6%
61 | O=C(NC1CCCCC1)C(c1ccccn1)N(C(=O)c1csnn1)c1ccccc1 (stereo not shown) | 1.6%
62 | O=C(O)C(Nc1nc(C(F)(F)F)nc2ccccc12)c1ccccc1 (stereo not shown) | 26.2%
63 | O=C1c2oc3ccccc3c(=O)c2C(c2cccc(Br)c2)N1Cc1ccco1 (stereo not shown) | -8.64%

Row | SMILES | hERG current change (%, negative = inhibition) at 10uM
64 | Cc1cc(C)n(C(=O)COc2ccccc2C)n1 | -3.33%
65 | COC(=O)C1=NNC2(c3ccc(C)cc3)C(=O)N(c3ccc(C)cc3)C(=O)C12 (stereo not shown) | 16.5%
66 | Cc1ccn2c(Nc3ccc4c(c3)OCO4)c(-c3ccccn3)nc2c1 | -67.4%
67 | CCn1c(=O)cc(OCC(=O)N2CCN(c3cccc(C(F)(F)F)c3)CC2)c2ccccc21 | -48.2%
68 | CCOC(=O)c1sc(NC(=O)c2ccc(Cl)s2)cc1C | 3.03%
69 | CCOc1ccccc1N1CCN(Cc2cnc(-c3ccccc3)[nH]2)CC1 | -40.6%
70 | CC(=O)c1cccc(NC(=O)C(C)N(C)CC(=O)Nc2ccc(Cl)cc2)c1 (stereo not shown) | -5.14%
71 | Cc1ccc2c(c1)C(c1ccc(F)cc1)N(C(=O)c1ccccc1Br)CC(=O)N2 (stereo not shown) | -16.1%
72 | CCCCn1c(N)c(N(CCC(C)C)C(=O)COC(=O)c2ccccc2)c(=O)[nH]c1=O | 3.79%
73 | CCN(CC(=O)NCCc1ccc(Cl)cc1)Cc1nc2ccccc2c(=O)[nH]1 | -53.3%
74 | COc1cc(/C=N/NC(=S)NCCc2ccccc2)cc(OC)c1OC | 8.26%
75 | O=C(CSc1nnc(-c2ccncc2)n1Cc1ccco1)Nc1ccccc1F | -20.4%
76 | COc1ccc(N2CCN(c3ccc(NC(=O)C4CCCCC4)cc3C#N)CC2)cc1 | 15.2%
77 | C=CCn1c(SCC(=O)NC(=O)c2cccc([N+](=O)[O-])c2)nnc1-c1ccccc1F | -15.5%
78 | O=C(Oc1ccc2c3c(c(=O)oc2c1)CCCC3)c1cccs1 | -4.43%
79 | CCOc1ccc(CN(C)CC(=O)Nc2cc(C)c(C)cc2[N+](=O)[O-])cc1.CN(C)C=O | 9.36%
80 | CN(Cc1nccn1C)C(=O)C1CCC(=O)N(Cc2cccc(C(F)(F)F)c2)C1 (stereo not shown) | -9.93%
81 | C/C(=N\Nc1ccc(Cl)cc1)c1c(O)cc(C)oc1=O | 15.3%
82 | Cc1ccc2c(c1)C(c1ccccc1)N(C(=O)c1ccccc1[N+](=O)[O-])CC(=O)N2 (stereo not shown) | -40.5%

Source: PMC4336329 (PLoS ONE, 2015)
